Reference: ChEMBL document CHEMBL4808148, “HDAC6 screening dataset using tau-based substrate in an enzymatic assay yields selective inhibitors and activators” (2021)
The campaign covered roughly 5,600 compounds. About 390 (7%) showed an effect of 50% or more. The entries come from a sample that favours strong results as a whole. Non-standard residues stand in square brackets, D forms with d. Residues, ends and D or L forms follow the SMILES beside them.

Target: T1, Protein deacetylase HDAC6 (Homo sapiens) (UniProt Q9UBN7)
T1 sequence (whole entry): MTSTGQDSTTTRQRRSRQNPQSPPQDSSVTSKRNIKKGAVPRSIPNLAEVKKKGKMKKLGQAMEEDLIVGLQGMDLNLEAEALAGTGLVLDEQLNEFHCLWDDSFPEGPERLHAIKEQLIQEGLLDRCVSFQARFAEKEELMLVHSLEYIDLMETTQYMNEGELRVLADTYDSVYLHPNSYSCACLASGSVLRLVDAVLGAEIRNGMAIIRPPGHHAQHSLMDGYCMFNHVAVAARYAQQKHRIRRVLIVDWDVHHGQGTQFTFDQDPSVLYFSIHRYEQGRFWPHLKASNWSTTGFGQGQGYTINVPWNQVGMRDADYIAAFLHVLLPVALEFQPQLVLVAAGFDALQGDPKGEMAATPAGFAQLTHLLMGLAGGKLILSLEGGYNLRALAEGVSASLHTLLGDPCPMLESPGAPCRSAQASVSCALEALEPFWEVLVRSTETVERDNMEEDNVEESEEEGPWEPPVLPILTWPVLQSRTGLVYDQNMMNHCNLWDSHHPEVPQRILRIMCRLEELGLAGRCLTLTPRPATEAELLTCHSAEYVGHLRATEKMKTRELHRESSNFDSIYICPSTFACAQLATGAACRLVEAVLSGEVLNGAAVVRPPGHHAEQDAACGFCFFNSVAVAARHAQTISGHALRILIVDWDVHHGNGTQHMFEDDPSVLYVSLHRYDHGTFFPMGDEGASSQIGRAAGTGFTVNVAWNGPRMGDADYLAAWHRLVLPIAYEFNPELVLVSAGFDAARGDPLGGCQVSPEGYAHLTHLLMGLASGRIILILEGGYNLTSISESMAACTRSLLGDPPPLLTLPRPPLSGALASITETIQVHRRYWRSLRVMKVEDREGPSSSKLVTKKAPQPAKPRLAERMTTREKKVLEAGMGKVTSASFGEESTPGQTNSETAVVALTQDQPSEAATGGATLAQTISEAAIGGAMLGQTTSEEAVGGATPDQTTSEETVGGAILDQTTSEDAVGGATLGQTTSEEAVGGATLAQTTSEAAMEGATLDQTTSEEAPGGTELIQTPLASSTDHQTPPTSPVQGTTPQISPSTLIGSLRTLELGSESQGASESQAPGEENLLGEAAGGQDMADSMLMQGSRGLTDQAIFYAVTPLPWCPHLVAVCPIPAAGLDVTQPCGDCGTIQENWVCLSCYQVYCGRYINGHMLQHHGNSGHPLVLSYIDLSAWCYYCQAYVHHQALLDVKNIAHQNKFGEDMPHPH
Details: at 10 µM

| SMILES | inhibition [%] |
| --- | --- |
| Cc1cccc(C)c1NC(=O)CC12CCCN1CCC2 | -8.45 |
| CN(C(=O)CCCOc1ccc2[nH]c(=O)ccc2c1)C1CCCCC1 | -1.06 |
| CN1CCCN=C1/C=C/c1cccs1 | 82.3 |
| Cc1ccc(C(=O)Nc2ccc(S(=O)(=O)O)c3cc(S(=O)(=O)O)cc(S(=O)(=O)O)c23)cc1NC(=O)c1cccc(NC(=O)Nc2cccc(C(=O)Nc3cc(C(=O)Nc4ccc(S(=O)(=O)O)c5cc(S(=O)(=O)O)cc(S(=O)(=O)O)c45)ccc3C)c2)c1 | 32.3 |
| COc1ccc(C2C(=O)c3ccccc3C2=O)cc1 | 98.2 |
| COc1cc2c(cc1OC)-c1cc3nc4ccccc4nc3n1C(C)(C)C2 | 19.3 |
| C/C(=N\N=C(/S)N/N=C(\S)Nc1ccccc1Cl)c1ccccn1 | 41.4 |
| CC1(C)Oc2ccc(C#N)cc2[C@@H](OC2=CC(=O)CC2)[C@@H]1O | 3.84 |
| CSC[C@H](N)C(=O)O | 15.3 |
| Oc1cc(O)c2c(c1)O[C@H](c1ccc(O)c(O)c1)[C@H](O)[C@H]2c1c(O)cc(O)c2c1O[C@H](c1ccc(O)c(O)c1)[C@H](O)C2 | 11 |
| Cc1csc(-c2nnc(Nc3ccc(Oc4ncccc4-c4ccnc(N)n4)cc3)c3ccccc23)c1 | 72.1 |
| CC(=O)[C@H]1CC[C@H]2[C@@H]3C[C@H](C)C4=CC(=O)CC[C@]4(C)[C@H]3[C@@H](O)C[C@]12C | 19.3 |
| CN(C)CC/C=C1/c2ccccc2COc2ccc(CC(=O)O)cc21 | 2.79 |
| CC(C)C[C@H](NC(=O)N1CCCCCC1)C(=O)N[C@H](Cc1cn(C)c2ccccc12)C(=O)N[C@H](Cc1ccccn1)C(=O)O | -8.82 |
| CCOc1ccccc1C(N)=O | 18.7 |
| O=c1[nH]cnc2c1cnn2[C@@H]1O[C@H](CO)[C@@H](O)[C@H]1O | 20.8 |
| O=C(Nc1ccc(OC(F)(F)F)cc1)c1sccc1NCc1ccnc2ccccc12 | 18.5 |
| CN(C)C(=O)n1nnnc1Cc1ccc(-c2ccccc2)cc1 | 26.8 |
| O=C(OCC(O)CO)c1ccccc1Nc1ccnc2cc(Cl)ccc12 (centres undefined) | 94.8 |
| O=[N+]([O-])c1cnc(Sc2nnc(O)n2-c2ccc3c(c2)OCCO3)s1 | 11.2 |
| CN1CCC(Nc2ncc3ncnc(Nc4ccc(F)c(Cl)c4)c3n2)CC1 | 20.6 |
| CCCCCCCCCCCCCCCCCCCCCC(=O)O | -9.27 |

| SMILES | inhibition [%] |
| --- | --- |
| O=C(O)c1cccnc1Nc1cccc(C(F)(F)F)c1 | 74.8 |
| Cn1ccc2cc3c(cc21)CCN3C(=O)Nc1cccnc1 | 100 |
| O=[N+]([O-])c1c(Nc2cc(F)cc(Cl)c2)ccc2nonc12 | 22.6 |
| Oc1cc(O)cc(/C=C/c2ccc(O)c(O)c2)c1 | 85.2 |
| COc1ccc(O)cc1 | 19.4 |
| CC1(C)CNc2cc(NC(=O)c3cccnc3NCc3ccncc3)ccc21 | 87.1 |
| O=C1NC(=O)C(c2ccccc2[N+](=O)[O-])=C1Nc1ccc(O)c(Cl)c1 | 3.99 |
| CCCCCCOc1ccccc1C(N)=O | 93.3 |
| c1ccc(NCc2ccc(CNc3ccccn3)cc2)nc1 | -9.35 |
| CCCCOCCOc1nc(-c2ccc(C(=O)O)c(F)c2)sc1C | 3.39 |
| NC(Cc1ccc(Cl)cc1)C(=O)O (racemic) | 19.5 |
| O=C(C1CC1)N1CC[C@@H](Cc2n[nH]c(=O)n2-c2ccc(-c3ccc4occc4c3)cc2)C1 | 39.2 |
| N#Cc1ncccn1 | -1.21 |
| NS(=O)(=O)C#Cc1ccccc1 | -0.7 |
| N[C@H](Cc1c[nH]c2ccccc12)C(=O)O | 12 |
| N#C/C(=C\c1ccc(O)c(O)c1)C(N)=O | 16.6 |
| CCN(CC)CCCC(C)Nc1nc(C)cc(Nc2ccc3nc(C)cc(N)c3c2)n1 (centres undefined) | -7.44 |
| COc1ccc(-c2cc(=O)c3c(O)cc(O)cc3o2)cc1O | 92.8 |
| CS(=O)(=O)N1CCN(Cc2cc3nc(-c4cccc5[nH]ncc45)nc(N4CCOCC4)c3s2)CC1 | 11.1 |
| NC(CC(F)C(=O)O)C(=O)O (racemic) | 38.9 |
| CC(=O)NCC(=O)N[C@H](CCC(=O)O)C(=O)O (Ac-Gly-[dE]-OH) | 1.3 |
| Cc1cc(=O)oc2c(C=O)c(O)ccc12 | -7.63 |

| SMILES | inhibition [%] |
| --- | --- |
| CCC(=O)OCC(=O)C1(OC(=O)CC)C(C)CC2C3CCC4=CC(=O)C=CC4(C)C3(Cl)C(O)CC21C (centres undefined) | 5.48 |
| CCOC(=O)C1CSC(Cc2ccc(OCc3ccc([N+](=O)[O-])cc3)cc2)N1 (centres undefined) | 13.2 |
| COc1cc2c(=O)c(-c3ccc(O)cc3)coc2cc1O | 98.7 |
| C[C@@H](c1nc(-c2ccc(C#N)cc2)cs1)[C@](O)(Cn1cncn1)c1ccc(F)cc1F | 13.6 |
| COc1cccc([C@H](O)C2CCN(CCc3ccc(F)cc3)CC2)c1OC | -1.53 |
| Cc1c(C(=O)NN2CCOCC2)nn(-c2ccc(Cl)cc2Cl)c1-c1ccc(I)cc1 | 0.27 |
| CCn1c(-c2nonc2N)nc2cnc(Oc3cccc(NC(=O)c4ccc(OCCN5CCOCC5)cc4)c3)cc21 | 7.09 |
| O=C1Nc2ccccc2/C1=C1/Nc2ccccc2C1=O | 60.6 |
| OC[C@H]1OC(O)[C@H](F)[C@@H](O)[C@H]1O (some centres undefined) | -0.45 |
| CN(C)CCC=C1c2ccccc2COc2ccccc21 | -7.53 |
| COC(=O)[C@H](NC(=O)c1cc(-c2ccccc2)nc2ccccc12)c1ccccc1 | 30.8 |
| Cc1ccc(C(=O)Nc2ccc(CN3CCN(C)CC3)c(C(F)(F)F)c2)cc1C#Cc1cnc2cccnn12 | 32.8 |
| O=C(Cc1ccc(-c2ccccc2)cc1)Nc1ccccn1 | 56.6 |
| O=C(Nc1cnn2ccc(N3CCC[C@@H]3c3cc(F)ccc3F)nc12)N1CC[C@H](O)C1 | 28.9 |
| NCCNc1ccc(NCCN)c2c1C(=O)c1ccncc1C2=O | 98.7 |
| CC(C)(C)C1CCc2c(sc(NC(=O)c3ccco3)c2C(=O)O)C1 (centres undefined) | 102 |
| COc1nccc(-c2c(-c3ccc(F)cc3)ncn2[C@H]2CC[C@H](O)CC2)n1 | -0.9 |
| COc1cc(C(=O)NCc2ccc(OCCN(C)C)cc2)cc(OC)c1OC | 6.33 |
| O=C(c1c2ccccc2cc2ccccc12)N1CCC(N2CCC[C@@H](C(=O)N3CCOCC3)C2)CC1 | 16 |
| Cc1cc(=O)oc2cc(O)ccc12 | 35.6 |
